About 79,000 compounds went through this panel and 15% of them were active in at least one assay; those are over-represented in the sample as a whole. Active and inactive are the calls of the source. Rule as the data show it: active = growth inhibition above about 70%; inactive = the rest.
Assays:
[1] = NCI Yeast Anticancer Drug Screen. Data for the rad52 strain (AID 147);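 also: 0% = growth of vehicle-treated control cultures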; conditions: S. cerevisiae rad52 mutant growth inhibition, hits give high values
Method in brief: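 Measured: yeast growth inhibition. System: strain with a defined DNA damage repair alteration. Reference: vehicle-treated control cultures.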

[2] = NCI Yeast Anticancer Drug Screen. Data for the wt1 strain (AID 149);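 also: 0% = growth of vehicle-treated wt1 cultures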; conditions: S. cerevisiae wt1 strain (SPY 50644) growth inhibition, hits give high values
Method in brief: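 Each compound is tested on wt1 yeast and the loss of growth versus vehicle gives the inhibition value.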

[3] = NCI Yeast Anticancer Drug Screen. Data for the mgt1 strain (AID 153); conditions: S. cerevisiae mgt1 mutant growth inhibition, hits give high values
Method in brief: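 After exposure of the mgt1 yeast mutant to compound, growth was measured and reported as inhibition compared with vehicle controls.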

[4] = NCI Yeast Anticancer Drug Screen. Data for the rad50 strain (AID 155);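 also: 0% = growth of vehicle-only cultures of the same strain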; conditions: S. cerevisiae rad50 strain growth inhibition, hits give high values
Method in brief: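 Vehicle-treated cultures provide the reference for the growth inhibition reported for compound-exposed, repair-deficient yeast.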

[5] = NCI Yeast Anticancer Drug Screen. Data for the mec2-1 strain (AID 157); conditions: S. cerevisiae mec2-1 strain, hits give high values
Method in brief: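 Test agents were screened against the mec2-1 yeast strain, with defined DNA repair or cell cycle alteration. Growth was scored as inhibition against vehicle-only controls.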

[6] = NCI Yeast Anticancer Drug Screen. Data for the rad14 strain (AID 159);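 also: 0% = growth of vehicle-treated control cultures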; conditions: S. cerevisiae rad14 strain growth inhibition, hits give high values
Method in brief: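 Inhibition of growth is reported for a repair-deficient yeast mutant following compound treatment, calculated relative to cultures that received vehicle.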

[7] = NCI Yeast Anticancer Drug Screen. Data for the sgs1 mgt1 strain (AID 161);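 also: 0% = growth of cultures given vehicle only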; conditions: S. cerevisiae sgs1 mgt1 strain, hits give high values
Method in brief: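 Read-out: growth inhibition vs vehicle controls. Cells: mutant yeast strain deficient in DNA damage repair.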

[8] = NCI Yeast Anticancer Drug Screen. Data for the CLN2oe strain (AID 163);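 also: 0% = growth of vehicle-only control cultures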; conditions: S. cerevisiae CLN2oe strain, hits give high values
Method in brief: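 Here, growth inhibition in a cell-cycle-altered yeast strain after compound exposure was quantified against vehicle control growth.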

[9] = NCI Yeast Anticancer Drug Screen. Data for the cln2 rad14 strain (AID 165);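 also: 0% = growth equal to vehicle treated cultures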; conditions: S. cerevisiae cln2 rad14 strain, hits give high values
Method in brief: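 Growth of compound-exposed yeast (cln2 rad14 genotype) measured and expressed as inhibition relative to vehicle.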

[10] = NCI Yeast Anticancer Drug Screen. Data for the bub3 strain (AID 167); conditions: S. cerevisiae bub3 mutant strain, hits give high values
Method in brief: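 Mutant yeast screening strain plus compound; vehicle-treated cultures serve as the 0% inhibition reference.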

[11] = NCI Yeast Anticancer Drug Screen. Data for the wt2 strain (AID 169); conditions: S. cerevisiae wt2 strain growth inhibition, hits give high values
Method in brief: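 Genetically defined yeast strains from a DNA-repair/cell-cycle panel were used. Compound-exposed yeast growth was measured, and the inhibition was calculated relative to vehicle treatment.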

[12] = NCI Yeast Anticancer Drug Screen. Data for the mlh1 strain (AID 171);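 also: 0% = growth of vehicle-treated control cultures of the same strain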; conditions: S. cerevisiae mlh1 strain growth inhibition, hits give high values
Method in brief: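 Here the genetically defined yeast mutant is grown with each compound, and the extent to which its growth falls below that of vehicle-exposed cells is reported.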

[13] = NCI Yeast Anticancer Drug Screen. Data for the sgs1 strain (AID 173);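 also: 0% = growth of vehicle-only control cultures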; conditions: S. cerevisiae sgs1 mutant, hits give high values
Method in brief: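 Relative growth inhibition, referenced to vehicle, was determined in a yeast strain with a defined alteration affecting DNA damage repair or cell cycle control after compound exposure.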

[14] = NCI Yeast Anticancer Drug Screen. Data for the mlh1 rad18 strain (AID 175); conditions: S. cerevisiae mlh1 rad18 strain growth inhibition, hits give high values
Method in brief: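 In this whole-cell yeast screen, a strain with altered DNA damage repair is challenged with compound, and its growth is measured against matched vehicle-treated controls.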

[15] = NCI Yeast Anticancer Drug Screen. Data for the rad18 strain (AID 177); conditions: S. cerevisiae rad18 mutant growth inhibition, hits give high values
Method in brief: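 Screen uses a yeast strain with a defined lesion in DNA damage repair; compound effect is read as loss of growth compared to untreated vehicle cultures.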

[16] = NCI Yeast Anticancer Drug Screen. Data for the rad50EPP+ strain (AID 151);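 also: 0% = growth of vehicle-treated control cultures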; conditions: S. cerevisiae rad50 mutant strain, hits give high values
Method in brief: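 One strain with a rad50 alteration (rad50EPP+) was compound-treated, its growth then compared to that of vehicle controls.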

[17] = at 5.0 µM (retest, dose inferred, filed as 0.5)
[18] = at 50.0 µM (retest, dose inferred, filed as 5.0)

Measured: growth inhibition

COc1ccc(-c2cc(-c3cc(C)cc(Cl)c3O)nc3[nH]c(=S)[nH]c(=S)c23)cc1
inactive: [1]; at 1.2 µM 1% | [1]; at 3.7 µM 4% | [1]; at 11.0 µM 6% | [1]; at 33.0 µM 15% | [2]; at 1.2 µM 0% | [2]; at 3.7 µM -1% | [2]; at 11.0 µM 0% | [2]; at 33.0 µM 1% | [2]; at 100.0 µM 35% | [3]; at 1.2 µM -1% | [3]; at 3.7 µM -2% | [3]; at 11.0 µM -3% | [3]; at 33.0 µM 25% | [4]; at 1.2 µM 3% | [4]; at 3.7 µM 5% | [4]; [17] -32% | [4]; at 11.0 µM 6% | [4]; at 33.0 µM 11% | [4]; at 100.0 µM 57% | [5]; at 1.2 µM 0% | [5]; at 3.7 µM 0% | [5]; [17] 2% | [5]; at 11.0 µM -2% | [5]; at 33.0 µM 2% | [5]; [18] 62% | [5]; at 100.0 µM 57% | [6]; at 1.2 µM 1% | [6]; at 3.7 µM 4% | [6]; at 11.0 µM 9% | [6]; at 33.0 µM 17% | [7]; [17] -13% | [7]; [18] 68% | [8]; at 1.2 µM -2% | [8]; at 3.7 µM -2% | [8]; at 11.0 µM -3% | [8]; at 33.0 µM -5% | [9]; [17] 44% | [9]; at 50.0 µM 65.5% | [10]; at 1.2 µM 2% | [10]; at 3.7 µM 4% | [10]; [17] -20% | [10]; at 11.0 µM 0% | [10]; at 33.0 µM 1% | [10]; [18] 63% | [10]; at 100.0 µM 58% | [11]; at 1.2 µM 0% | [11]; at 3.7 µM -4% | [11]; at 11.0 µM -4% | [11]; at 33.0 µM 6% | [12]; at 1.2 µM -1% | [12]; at 3.7 µM -2% | [12]; at 11.0 µM 0% | [12]; at 33.0 µM 10% | [13]; at 1.2 µM 1% | [13]; at 3.7 µM -2% | [13]; at 11.0 µM -1% | [13]; at 33.0 µM 16% | [14]; [17] -31% | [15]; at 1.2 µM 0% | [15]; at 3.7 µM -2% | [15]; at 11.0 µM -16% | [15]; at 33.0 µM 8% | [15]; at 100.0 µM 61%
active: [1]; at 100.0 µM 72% | [3]; at 100.0 µM 94% | [4]; [18] 96% | [4]; at 50.0 µM 75.1% | [5]; at 50.0 µM 82.6% | [6]; at 100.0 µM 89% | [7]; at 50.0 µM 84.8% | [8]; at 100.0 µM 87% | [9]; [18] 76% | [10]; at 50.0 µM 70.5% | [11]; at 100.0 µM 87% | [12]; at 100.0 µM 87% | [13]; at 100.0 µM 93% | [14]; [18] 86% | [14]; at 50.0 µM 87.1%

CC(C)(N=Nc1ccc(Cl)cc1)[N+](=O)[O-]
active: [1]; at 11.0 µM 90% | [1]; at 33.0 µM 97% | [1]; at 100.0 µM 97% | [16]; at 33.0 µM 90% | [16]; at 100.0 µM 96% | [3]; at 11.0 µM 79% | [3]; at 33.0 µM 98% | [3]; at 100.0 µM 99% | [4]; at 11.0 µM 93% | [4]; at 33.0 µM 98% | [4]; [18] 98% | [4]; at 50.0 µM 99% | [4]; at 100.0 µM 98% | [5]; at 33.0 µM 98% | [5]; [18] 99% | [5]; at 50.0 µM 98.9% | [5]; at 100.0 µM 98% | [6]; at 11.0 µM 76% | [6]; at 33.0 µM 97% | [6]; at 100.0 µM 97% | [7]; [18] 98% | [7]; at 50.0 µM 98.7% | [8]; at 11.0 µM 83% | [8]; at 33.0 µM 97% | [8]; at 100.0 µM 98% | [9]; [18] 98% | [9]; at 50.0 µM 98.5% | [10]; at 11.0 µM 82% | [10]; at 33.0 µM 97% | [10]; [18] 99% | [10]; at 50.0 µM 99% | [10]; at 100.0 µM 98% | [11]; at 11.0 µM 88% | [11]; at 33.0 µM 98% | [11]; at 100.0 µM 98% | [12]; at 11.0 µM 77% | [12]; at 33.0 µM 98% | [12]; at 100.0 µM 99% | [13]; at 11.0 µM 95% | [13]; at 33.0 µM 98% | [13]; at 100.0 µM 98% | [14]; [18] 98% | [14]; at 50.0 µM 98.7% | [15]; at 11.0 µM 94% | [15]; at 33.0 µM 98% | [15]; at 100.0 µM 96%
inactive: [1]; at 1.2 µM 17% | [1]; at 3.7 µM 27% | [16]; at 1.2 µM 13% | [16]; at 3.7 µM 17% | [16]; at 11.0 µM 60% | [3]; at 1.2 µM 12% | [3]; at 3.7 µM 22% | [4]; at 1.2 µM 15% | [4]; at 3.7 µM 35% | [4]; [17] 47% | [5]; at 1.2 µM -1% | [5]; at 3.7 µM 9% | [5]; [17] 28% | [5]; at 11.0 µM 64% | [6]; at 1.2 µM 16% | [6]; at 3.7 µM 21% | [7]; [17] 35% | [8]; at 1.2 µM 14% | [8]; at 3.7 µM 19% | [9]; [17] -1% | [10]; at 1.2 µM 19% | [10]; at 3.7 µM 18% | [10]; [17] 27% | [11]; at 1.2 µM 12% | [11]; at 3.7 µM 15% | [12]; at 1.2 µM 3% | [12]; at 3.7 µM 11% | [13]; at 1.2 µM 11% | [13]; at 3.7 µM 19% | [14]; [17] 47% | [15]; at 1.2 µM 15% | [15]; at 3.7 µM 23%

— PubChem BioAssay (NCI)
